The supplement of paper PMC8253809
“And” between values parts separate entries of the source, which are not always exact repeats. Equal entries are not always repeated.

Legend:
Test in all cases: growth inhibition (% activity, log2 RLU normalised to DMSO / staurosporine); higher = more growth inhibition
Settings in all cases: 33 µM
DIPGX29 = tested on: DIPGX29 (H3.3 K27M diffuse intrinsic pontine glioma line)
Summary of the method: (§1)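 The growth-inhibition value comes from CellTiter-Glo luminescence, log2-transformed, normalised per plate to % activity between solvent and positive control wells, and taken as the median over replicates. Treatment of pHGG cell lines and H9-derived neural stem cells with approved drugs was at a single final concentration of about 33 μM, in triplicate, for 7 days at 37 °C, 5% CO2.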

DIPGX37 = tested on: DIPGX37 (H3.3 K27M diffuse intrinsic pontine glioma line)
Summary of the method: as §1

DIPGX7 = tested on: DIPGX7 (H3.3 K27M diffuse intrinsic pontine glioma line)
Summary of the method: as §1

DIPGX9 = tested on: DIPGX9 (diffuse intrinsic pontine glioma line)
Summary of the method: as §1

HGGX39 = tested on: HGGX39 (paediatric high-grade glioma line)
Summary of the method: as §1

HGGX6 = tested on: HGGX6 (H3.3 G34R paediatric high-grade glioma line)
Summary of the method: as §1

HNSC = tested on: HNSC
Summary of the method: as §1

SUDIPGIV = tested on: SUDIPGIV (diffuse intrinsic pontine glioma line)
Summary of the method: as §1

SUDIPGVI = tested on: SUDIPGVI (diffuse intrinsic pontine glioma line)
Summary of the method: as §1

SUDIPGXIII = tested on: SUDIPGXIII (diffuse intrinsic pontine glioma line)
Summary of the method: as §1

Structure (SMILES)	growth inhibition (DIPGX29)	growth inhibition (DIPGX37)	growth inhibition (DIPGX7)	growth inhibition (DIPGX9)	growth inhibition (HGGX39)	growth inhibition (HGGX6)	growth inhibition (HNSC)	growth inhibition (SUDIPGIV)	growth inhibition (SUDIPGVI)	growth inhibition (SUDIPGXIII)
CCCC(C(=O)OCCN(CC)CC)(c1ccccc1)c1ccccc1	3.18%	1.54%	2.35%	0.685%	0.885%	3.92%	4.69%	1.52%	1.12%	2.55%
CC1(C)S[C@@H]2[C@H](NC(=O)[C@H](NC(=O)N3CCN(S(C)(=O)=O)C3=O)c3ccccc3)C(=O)N2[C@H]1C(=O)O	-1.26%	0.368%	-0.979%	-1.9%	-0.656%	-0.1%	-2.17%	0.286%	-2.19%	2.64%
C[C@H]1NC(=O)NC1=O	-0.365%	0.903%	-1.69%	-0.744%	-0.268%	0.316%	-0.248%	-0.465%	1.41%	0.834%
O=C(Nc1c(Cl)cncc1Cl)c1ccc(OC(F)F)c(OCC2CC2)c1	2.05%	4.42%	2.92%	2.71%	4.08%	2.51%	2.92%	7.2%	6.56%	-0.978%
N[C@H](Cc1ccccc1)C(=O)O	1.07%	4.02%	1.99%	1.11%	3.77%	0.895%	14.5%	3.32%	2.63%	2.11%
CCN1CCN(C(=O)N[C@@H](C(=O)N[C@@H]2C(=O)N3[C@@H]2SC(C)(C)[C@@H]3C(=O)O)c2ccccc2)C(=O)C1=O	-0.286%	0.221%	-0.734%	-1.09%	-0.282%	0.186%	-1.83%	-0.166%	0.068%	-11.8%
CCc1c(Cl)c(O)c(Cl)c(O)c1C(=O)O[C@H]1[C@H](O)[C@H](OC)[C@H](OC/C2=C\C=C\C[C@H](O)/C(C)=C/[C@H](CC)[C@@H](O[C@@H]3OC(C)(C)[C@@H](OC(=O)C(C)C)[C@H](O)[C@@H]3O)/C(C)=C/C(C)=C/C[C@@H]([C@@H](C)O)OC2=O)O[C@@H]1C	0.669%	2.16%	0.835%	-0.411%	9.09%	0.0636%	11.6%	3.19%	2.46%	0.498%
CC(C)(Oc1ccc(Cl)cc1)C(=O)O	-2.6%	1.37%	-0.722%	-1.38%	0.448%	-2.21%	5.23%	0.614%	-0.459%	-0.393%
COc1c(C)c2c(c(O)c1C/C=C(\C)CCC(=O)OCCN1CCOCC1)C(=O)OC2	17.5%	14.5%	10.6%	15.1%	17.2%	15.1%	65.5%	8.44%	8.42%	7.66%
CCCCNc1ccc(C(=O)OCCN(C)C)cc1	-1.31%	-0.907%	0.627%	-0.979%	5.11%	4.5%	0.385%	-0.481%	-2.2%	1.02%
O=C(O)c1ccccc1	-1.57%	1.08%	-0.546%	-0.0449%	0.585%	-1.44%	1.02%	1.15%	-2.88%	1.73%
CC[C@H]1OC(=O)[C@H](C)[C@@H](O[C@H]2C[C@@](C)(OC)[C@@H](O)[C@H](C)O2)[C@H](C)[C@@H](O[C@@H]2O[C@H](C)C[C@H](N(C)C)[C@H]2O)[C@](C)(O)C[C@@H](C)C(=O)[C@H](C)[C@@H](O)[C@]1(C)O	0.288%	-2.96%	0.845%	0.939%	1.08%	-0.333%	2.65%	1.14%	2.66%	-1.2%
O=C1C(=O)c2ccccc2C(O)=C1C1CCC(c2ccc(Cl)cc2)CC1 (stereo not given)	1.86%	-1.09%	2.26%	2%	1.71%	0.641%	2.01%	3.44%	2.48%	1.82%
Clc1ccc2nsnc2c1NC1=NCCN1	-1.22%	-2.25%	-1.44%	-1.35%	-0.915%	-1.61%	-2.35%	-2.55%	-2.56%	-1.44%
CS(=O)(=O)c1ccc(C(=O)Nc2ccc(Cl)c(-c3ccccn3)c2)c(Cl)c1	2.56%	2.2%	3.42%	7.16%	5.46%	2.09%	4.02%	0.0205%	4.38%	-0.808%
CCCC(=O)O[C@]1(C(=O)COC(C)=O)CC[C@H]2[C@@H]3C[C@H](F)C4=CC(=O)C=C[C@]4(C)[C@@]3(F)[C@@H](O)C[C@@]21C	1.5%	1.44%	-0.393%	2.91%	2.12%	0.881%	-3.23%	-4.91%	-0.161%	1.12%
CC1CCc2c(N3CCC(O)CC3)c(F)cc3c(=O)c(C(=O)O)cn1c23 (stereo not given)	1.83%	2.99%	1.32%	2.53%	3.35%	2.89%	4.09%	0.692%	3.03%	-1.17%
CC(=O)OCC(=O)[C@@]1(O)CC[C@H]2[C@@H]3CCC4=CC(=O)C=C[C@]4(C)[C@@]3(Cl)[C@@H](Cl)C[C@@]21C	0.772%	1.33%	1.5%	3.59%	0.199%	-1.27%	8.39%	-2.64%	-2.25%	1.64%
N=S(=O)(O)Cc1noc2ccccc12	-1.43%	-1.83%	-1.41%	-1.19%	-0.682%	-1.72%	-4.88%	-1.71%	-4.93%	-0.253%
CC(N)C12CC3CC(CC(C3)C1)C2 (stereo not given)	-0.149%	2.59%	0.357%	0.266%	1.62%	0.391%	1.01%	0.585%	-0.365%	-0.4%

Structure (SMILES)	growth inhibition (DIPGX29)	growth inhibition (DIPGX37)	growth inhibition (DIPGX7)	growth inhibition (DIPGX9)	growth inhibition (HGGX39)	growth inhibition (HGGX6)	growth inhibition (HNSC)	growth inhibition (SUDIPGIV)	growth inhibition (SUDIPGVI)	growth inhibition (SUDIPGXIII)
C#C[C@]1(OC(C)=O)CC[C@H]2[C@@H]3CCC4=C[C@@H](OC(C)=O)CC[C@@H]4[C@H]3CC[C@@]21C	0.289%	0.452%	-1.67%	1.3%	-0.196%	0.0724%	1.57%	-1.23%	1.15%	1.62%
Cc1ccc(Nc2nccc(N(C)c3ccc4c(C)n(C)nc4c3)n2)cc1S(N)(=O)=O	3.74% and 7.46%	4.99% and 1.63%	5% and 10.4%	3.67% and 7.92%	6.65% and 10.2%	5.31% and 11.1%	4.18% and 9.11%	4.44% and 6.85%	5.08% and 5.8%	3.27% and 1.33%
COc1ccc([C@@H]2Sc3ccccc3N(CCN(C)C)C(=O)[C@@H]2OC(C)=O)cc1	-1.14%	-1.86%	0.795%	-0.923%	-2.92%	-0.0969%	-0.232%	-1.32%	-1.92%	0.713%
O=C(NC(Cc1cc(=O)[nH]c2ccccc12)C(=O)O)c1ccc(Cl)cc1 (stereo not given)	0.575%	0.0807%	-1.26%	0.987%	0.192%	0.202%	-1.11%	-0.753%	0.645%	0.24%
CO[C@H]1/C=C/O[C@@]2(C)Oc3c(C)c(O)c4c(O)c(c(/C=N/N5CCN(C6CCCC6)CC5)c(O)c4c3C2=O)NC(=O)/C(C)=C\C=C\[C@H](C)[C@H](O)[C@@H](C)[C@@H](O)[C@@H](C)[C@H](OC(C)=O)[C@@H]1C	1.87%	1.82%	1.73%	2.34%	2.99%	2.94%	0.219%	-0.888%	1.12%	0.627%
CC(=O)[C@H]1CC[C@H]2[C@@H]3CC=C4C[C@@H](O)CC[C@]4(C)[C@H]3CC[C@]12C	-0.784%	-0.0978%	-1.68%	-0.764%	-1.75%	-0.479%	-2.77%	-1.85%	-0.676%	0.295%
CC(C)(O)c1ccccc1CC[C@@H](SCC1(CC(=O)O)CC1)c1cccc(/C=C/c2ccc3ccc(Cl)cc3n2)c1	-0.862%	0.461%	-2.4%	-1.33%	-0.172%	-2.63%	-3.15%	-1.21%	-0.324%	-15.7%
CCC(CC)[C@H](NC(C)=O)[C@@H]1[C@H](O)[C@@H](C(=O)O)C[C@H]1NC(=N)N	-0.417%	-0.255%	-0.771%	-0.84%	-1.05%	-1.09%	-1.8%	-0.387%	-0.749%	2.27%
Nc1nnc(-c2cccc(Cl)c2Cl)c(N)n1	-0.42%	-0.569%	-0.114%	-0.0846%	0.648%	0.473%	0.358%	-1.97%	0.284%	0.73%
[O-]n1ccccc1=S.[O-]n1ccccc1=S.[Zn+2]	61.5%	60.4%	56.6%	56.4%	20.2%	59.7%	58.4%	48.4%	59.2%	59.7%
O=C(O[C@H]1CN2CCC1CC2)N1CCc2ccccc2[C@@H]1c1ccccc1	1.49%	-0.261%	-0.506%	-0.425%	1.75%	0.102%	-0.949%	-0.487%	1.06%	1.13%
O=C1N=C(O)NC1(c1ccccc1)c1ccccc1	0.482% and -0.485%	2.42% and 3.19%	1.26% and 0.465%	0.659% and -0.0101%	1.57% and 1.18%	2.58% and 1.56%	0.737% and -1.81%	-0.112% and -1.42%	1.87% and 2.15%	-17.1%
CC(S)C(=O)NCC(=O)O (stereo not given)	0.154%	-1.2%	-0.0217%	1.07%	2.86%	0.336%	0.528%	-0.0269%	-0.507%	-0.969%
Cc1nc2n(c(=O)c1CCN1CCC(c3noc4cc(F)ccc34)CC1)CCCC2	2.78%	1.21%	3.37%	1.08%	3.29%	1.84%	0.606%	0.111%	-0.157%	1.25%
O=c1[nH]c(=O)n([C@H]2C[C@H](O)[C@@H](CO)O2)cc1I	0.0722%	-1.6%	-3.14%	-0.0918%	-2.1%	-0.2%	17.9%	-1.37%	-0.112%	0.635%
CNC1CCCN(c2c(F)cc3c(=O)c(C(=O)O)cn(C4CC4)c3c2OC)C1 (stereo not given)	-0.899%	0.515%	-0.411%	1.06%	0.742%	1.27%	-1.65%	-0.11%	-0.677%	0.279%
CCCC(=O)OCOC(=O)C1=C(C)NC(C)=C(C(=O)OC)C1c1cccc(Cl)c1Cl (stereo not given)	2.13%	4.21%	2.32%	2.4%	4.32%	-0.314%	31.7%	2.85%	3.35%	-0.196%
CO[C@@H]1[C@@H](OC(N)=O)[C@@H](O)[C@H](Oc2ccc3c(O)c(NC(=O)c4ccc(O)c(CC=C(C)C)c4)c(=O)oc3c2C)OC1(C)C	-0.0643%	3.02%	1.66%	0.55%	3.59%	-2.58%	12.1%	4.51%	2%	-0.64%
CC(C)(C(=O)O)c1ccc(C(O)CCCN2CCC(C(O)(c3ccccc3)c3ccccc3)CC2)cc1 (stereo not given)	-0.186%	-1.1%	0.287%	0.223%	2.4%	-0.102%	3.07%	0.0574%	1.9%	-0.622%
CC(C)[C@H](N)C(=O)OCCOCn1cnc2c(=O)nc(N)[nH]c21	0.298%	0.698%	-1.22%	1.11%	0.616%	1.05%	-0.55%	-0.767%	0.129%	1.61%
